KB-V1 cytotox – kills drug-selected multidrug resistant KB-V1 cells. 400,000 compounds, 3.4% hits. Potency, µM (series often up to 46.1 µM), hits mostly cytotoxic. KB-V1 MDR cells viability, CellTiter-Glo, 72 h; further: potency means the concentration at half of the fitted maximal effect; on the % scale 0 is the no-effect control and ±100 the full control effect; nearly all actives have a fitted effect of over 60% in size
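Following 72 h at 37 degrees C with compound, KB-V1 cell viability was read by CellTiter-Glo luminescence, medium being phenol-red-free DMEM plus 10% FBS; concentration-response parameters came from normalized, curve-fitted qHTS data.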
MCF10A rereplic – DNA re-replication induction in MCF 10a cells | MCF 10A DNA re-replication, Hoechst nuclear intensity, 48 h | Potency, µM (titrated, usually from 46.1 µM), inactives show top-dose activity, positive = re-replication, most hits filed as activators | 350,000 compounds, 2.9% hits; further: potency means the concentration at half of the fitted maximal effect; % of control where 0% means no effect; nearly all actives have a fitted effect of over 50% in size
KB-3-1 tox – kills parental KB-3-1 adenocarcinoma cells. KB-3-1 viability, CellTiter-Glo ATP luminescence, 72 h. Potency, µM (titrated, usually from 46.1 µM), usual class: cytotoxic. 400,000 compounds, 1.4% hits. AID 1347075; further: potency means the concentration at half of the fitted maximal effect; on the % scale 0 is the no-effect control and ±100 the full control effect; nearly all actives have a fitted effect of over 60% in size
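Luminescent ATP read-out (CellTiter-Glo) measures survival of drug-naive KB-3-1 cells after 72 h compound exposure at 37 °C. Titration series was screened from lowest to highest concentration, with DMSO vehicle plates as background controls.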
IL1B secr inh – inflammasome signaling inhibition, IL-1 beta readout | activity change, % at 57.5 µM | 360,000 compounds, 4.7% hits | THP-1 LPS/ATP IL-1B secretion, AlphaLISA, 16 h; hits give low values | AID 743279; in the data active means activity change below about -50%; inconclusive means mostly about -30% to -49%; further: on the % scale 0 is the no-effect control and ±100 the full control effect
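Secreted IL-1B measured by AlphaLISA bead assay after 16 h compound exposure of THP-1 cells; compounds (final up to 57.5 uM) added 1 h before LPS (250 ng/mL) and ATP (1.25 mM) stimulation; lower signal means less secretion.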
SW480 rereplic – DNA re-replication induction in SW480 cells. SW480 DNA re-replication, Hoechst DNA content imaging, 48 h. Potency, µM (doses to about 46.1 µM), inactives show at the top dose re-replication activation, hits mostly activators. 340,000 compounds, 1.8% hits. AID 624297; further: potency means the concentration at half of the fitted maximal effect; % of control where 0% means no effect; nearly all actives have a fitted effect of over 55% in size
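First, 250 cells per well were seeded. Next, compound or vehicle (23 nL) was pinned in, plates sat 48 hr at 37 C. Finally Hoechst was added for 40 min before fluorescence scanning.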
Numbers without * were called inactive; i = inactive; ? = inconclusive; · = no result given; [ ] = dose if it differs, or a comment. A selection: hits, their analogues and other compounds. The true share with any hit is near 9.9%. Unless noted, the call rests on the fitted dose curve; in most records, active means well fitted curve in the direction sought with a large enough effect; inconclusive means small, poorly fitted or top-dose-only effect, or another doubt; inactive means no such curve, though single readings can be large; an effect the other way counts as inactive or inconclusive.

SMILES | KB-V1 cytotox | MCF10A rereplic | KB-3-1 tox | IL1B secr inh | SW480 rereplic
CCCc1cc(N2CCCC(C(=O)NCc3ccc4c(c3)OCO4)C2)n2ncnc2n1 (stereo not given) | i | 15.0% | i | -4.4 | -4.9%
CCOc1ccc(CCNC(=O)Cn2cccc2C(=O)c2ccccc2C)cc1OCC | 4.61µM* | -0.6% | i | -2.2 | -5.0%
COc1ccc(/C=C(/NC(=O)c2ccccc2)C(=O)N/N=C/c2ccc3c(c2)OCO3)cc1OC | i | -15.3% | i | -68.6* | ?
COc1ccc2nc(C)cc(N3CCN(c4ccccc4)CC3)c2c1 | ? | -9.2% | i | -64.6* | 6.2%
Cc1cccc(N2CCN(C(=O)c3cc(S(=O)(=O)N4CCOCC4)cn3C)CC2)c1C | i | ? | i | ? | -1.9%
COc1ccc(-c2c(-c3ccc(C#N)cc3)oc(=O)c3cc(OC)c(OC)cc23)cc1 | i | ? | i | -8.0 | -9.5%
Nc1ccc(-c2nc3ccc(-c4nc5ccccc5o4)cc3[nH]2)cc1 | i | 3.98µM* | i | -2.4 | 4.47µM*
Cc1cc(C(=O)N2CCN(c3cc(Cl)ccc3C)CC2)c2c(C)nn(-c3ccccc3)c2n1 | i | · | i | · | ·
O=C(COc1ccccc1F)N1CCN(S(=O)(=O)/C=C/c2ccccc2)CC1 | 14.6µM* | 9.0% | i | -6.8 | -87.2%
CCOC(=O)c1c(CSCc2ccccc2)oc2ccc(O)c(CN(C)C)c12 | ? | 20.0% | ? | -82.2* | ?
O=C(Cc1cccc2ccccc12)NN1C(=O)/C(=C\c2cccnc2)SC1=S | i | -17.8% | i | -2.1 | 2.8%
COc1ccc([C@]2(C(C)C)ON(c3ccccc3C(F)(F)F)C2=O)cc1 | i | 6.8% | i | -16.6 | -2.6%
CCOC(=O)C1=C(NC(=S)NC(=O)c2ccccc2)c2ccccc2CC1(C)CC (stereo not given) | ? | 13µM* | 16.4µM* | -56.3* | 9.6%
CC1(c2ccccc2)CC(C)(C)N2C(=O)Cc3cccc1c32 (stereo not given) | ? | -0.1% | i | 48.0 | 2.8%
CN(C)CC1CCC/C(=C\c2ccc(OC(=O)/C=C/c3ccccc3)cc2)C1=O (stereo not given) | ? | 4.0% | ? | -110.8* | ?
CCOC(=O)c1c2c3c(cccc3[nH]c1=O)C(=O)c1ccccc1-2 | i | 0.1% | i | -5.5 | -9.8%
O=C1NC[C@H](Cc2ccc(O)cc2)N(C[C@@H]2CCCN2C[C@H](Cc2ccccc2)N2C[C@H](Cc3ccc(O)cc3)N(CCc3ccccc3)C(=O)C2=O)C1=O | i | · | i | ? | ·
Cc1ccc(C(=O)N2C(CC(=O)Nc3ccc(Cl)cc3)C(=O)NC3CCCCC32)cc1 (stereo not given) | ? | 29.3% | ? | -25.5 | 23.1µM*
CC1(C(=O)Nc2ncc(Cc3ccc(Br)cc3)s2)Cc2ccccc2C(=O)O1 (stereo not given) | i | · | ? | · | ·
CCCCN(C(=O)CSc1cc(C)c2ccccc2n1)c1c(N)n(Cc2ccccc2)c(=O)[nH]c1=O | i | 15.4% | i | -59.2* | ?
Cc1cccc(N2CCN(c3ccc4cc(S(=O)(=O)N5CCC(C)CC5)ccc4n3)CC2C)c1 (stereo not given) | i | · | i | · | ·
CCc1cccc(C)c1NC(=O)CCN1C(=O)NC(C)(C)C1=O | i | 9.3% | i | -14.8 | -1.0%
COc1cccc(C(=O)C2CCCN(C/C=C/c3ccccc3OC)C2)c1 (stereo not given) | i | ? | i | -17.9 | 8.2%[1.84 µM]
CCCCN(C(=O)c1cc(-c2ccc(F)cc2)nc2ccccc12)c1c(N)n(CCCC)c(=O)[nH]c1=O | i | 10.5% | ? | -69.7* | ?
COc1ccc(C(=O)/C(=C/O)N=Nc2ccc(F)cc2)cc1 | i | ? | i | -98.5* | ?
SMILES | KB-V1 cytotox | MCF10A rereplic | KB-3-1 tox | IL1B secr inh | SW480 rereplic
COC(=O)c1c(C(=O)OC)c(-c2ccc(OC)cc2)n2c1CS(=O)(=O)C2 | i | -0.3% | i | 19.6 | -28.5%
COC(=O)c1ccccc1NC(=O)c1cc2sccc2n1C | i | ? | i | 0.0 | 3.1%
CN1CCO/C1=C(\C(Cl)=C(Cl)Cl)[N+](=O)[O-] | i | -32.8% | i | -7.6 | 6.0%
Cc1ccc(NC(=O)c2cc(C(=O)c3cc(Cl)ccc3O)cn(-c3ccc(C)cc3)c2=O)cc1 | 18.4µM* | 11.1% | ? | 0.0 | 15.6%
O=c1c2ccccc2nc(-c2ccccc2)n1Cc1ccccc1 | i | ? | i | -15.2 | -2.7%
O=C(Nc1nnc(C(F)(F)F)s1)c1ccc(Br)s1 | 2.91µM* | 18.5% | 4.61µM* | -54.7* | 1.8%
COc1cc(/C=C(\CC(=O)O)c2nc3ccccc3s2)cc(OC)c1O | i | 1.4% | i | 34.9 | 6.2%
CC(C)NC(=O)C1(C)Cc2c(-c3ccc(N(C)C)cc3)ccnc2O1 (stereo not given) | ? | · | i | 8.2 | ·
O=c1c(Cl)c(NCCCO)cnn1-c1nc2ccccc2[nH]1 | i | 2.91µM* | ? | -117.3* | ?
CCc1cc(=O)oc2c(C)c(OS(C)(=O)=O)ccc12 | 4.11µM* | -5.2% | i | -2.5 | -2.8%
COC(=O)C1=C/CCCN(C(c2ccccc2)c2ccccc2)/C=C\1C(=O)OC | i | · | i | 9.8 | ·
Cc1ccccc1-c1noc(-c2cccnc2N2CCN(c3ccccc3)CC2)n1 | i | · | i | · | ·
CN1C(=O)C(O)(CC(=O)c2ccc(F)cc2)c2cc(Br)ccc21 (stereo not given) | i | ? | 25.9µM* | 36.3 | ?
O=C(Nc1ccc(Oc2ccccc2)cc1)C1CC1 | i | -2.0% | ? | -19.7 | 4.5%
Cc1cccc(OCC(=O)Nc2nccs2)c1C | i | 1.4% | i | 49.1 | -0.2%
CCc1cc(C(=O)NC2CCCN(Cc3ccccc3F)C2)n(C)n1 (stereo not given) | ? | 0.5% | i | 35.4 | 2.06µM*
CN(CC(=O)Nc1ccccc1Br)C(=O)c1cccc(S(=O)(=O)N2CCc3ccccc32)c1 | 18.4µM* | ? | i | -18.7 | 4.9%
CC[C@]12c3[nH]c4ccccc4c3CCN1C(=O)C(CC(=O)NC/C=C(\C)CCC=C(C)C)C[C@@H]2C(=O)N1CCN(C(=O)c2ccco2)CC1 (stereo not given in full) | i | ? | i | -52.7* | ?
CCCn1c(NCc2c[nH]c3ccccc23)nc2ccccc21 | i | 1.9% | i | -52.4* | 2.9%
COc1cc(Br)cc(C(=O)N2CCc3ccccc32)c1OC | ? | · | ? | -7.7 | ·
CCCCCCCCCCCCCC(=O)NO | i | ? | i | 0.0 | 4.4%
O=C1/C(=C\c2ccc(Cl)cc2)CCC1CNc1ccc(Cl)cc1 (stereo not given) | i | 5.8µM* | i | -56.9* | ?
CCOC(=O)c1cnn(-c2ccc(C(=O)Nc3cc(OC)c(OC)c(OC)c3)cc2)c1N | i | · | i | · | ·
CC(C)(C)c1csc(NC(=O)CCc2ccccc2)n1 | i | ? | i | -53.6* | ?
O=C(NNS(=O)(=O)c1ccc(Br)cc1)c1ccccc1-n1cccc1 | i | -27.3% | i | 18.0 | -0.4%
CCOC(=O)c1nnn(-c2nonc2-n2cccc2)c1CN1CCC(C)CC1 | i | 25.9µM* | i | ? | ?

High-throughput results from PubChem.
